# Source: PubChem BioAssay (several laboratories)
# An excerpt weighted towards active compounds, which were near 9.7% of everything screened.
# M1 antagonist: antagonists of rat M1 muscarinic receptor | P08482 | CHO-M1 cells, Fluo-4 calcium, ACh EC80 antagonist mode; hits give low values | B-score at 10 µM | 3.4% of 64,000 active | AID 628;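 active = calcium fluorescence response, raw or row-and-column corrected B-score, differing from the plate sample mean either way at a set confidence level, mostly lower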
# Target sequence (P08482 whole entry, looked up): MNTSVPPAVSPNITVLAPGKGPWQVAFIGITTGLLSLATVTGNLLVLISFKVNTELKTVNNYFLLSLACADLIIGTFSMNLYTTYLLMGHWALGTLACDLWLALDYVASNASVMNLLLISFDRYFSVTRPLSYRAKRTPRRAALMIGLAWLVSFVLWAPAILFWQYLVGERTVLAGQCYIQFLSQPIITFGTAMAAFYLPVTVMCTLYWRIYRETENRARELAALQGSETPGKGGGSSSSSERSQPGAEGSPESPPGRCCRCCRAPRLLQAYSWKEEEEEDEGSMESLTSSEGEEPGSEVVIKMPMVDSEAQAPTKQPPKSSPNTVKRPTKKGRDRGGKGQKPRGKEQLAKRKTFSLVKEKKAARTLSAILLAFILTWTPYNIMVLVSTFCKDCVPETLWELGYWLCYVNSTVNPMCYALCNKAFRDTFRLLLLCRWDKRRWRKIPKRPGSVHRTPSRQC
# WNV protease inh: WNV NS2B-NS3 proteinase inhibition. WNV NS2B-NS3 protease, fluorogenic substrate Ex360/Em465; hits give low values. AID 577. 0.18% of 65,000 active. z-score (concentration not given with the values); in the data active = z-score below about -3
# BAP1 block: inhibitors of human BAP1 deubiquitinase. Q92560. recombinant BAP1, Ub-AMC hydrolysis fluorescence kinetic; hits give low values. calls only at 20 µM. 0.48% of 72,000 active. AID 436;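 active = activity remaining at or below 50% of control, provided the compound also passes the data quality filters; inactive = the rest, including low values that fail the filters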;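 also: 100% = DMSO wells rate and 0% = substrate alone blank rate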
# M1 agonist: agonists of M1 muscarinic receptor; B-score at 10 µM; CHO-M1 cells, Fluo-4 calcium fluorescence, agonist mode; hits give high values; 3% of 64,000 active;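 active = fluorescence rise, raw or as B-score row- and column-corrected plate score, outside the 99.7% band of its plate's samples, either direction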
# Autofluor 339: intrinsic fluorescence of library compounds, ex339/em460 – biochemical, MLSMR library, data from DPM-DC assay, artefact control, profiling panel | compound autofluorescence, ex339/em460 nm, NADH buffer; hits give high values; 1 = no-compound wells, NADH background | fluorescence fold increase at 10 µM | 5.5% of 65,000 active | AID 709;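 active = at 10 µM, mean starting fluorescence two-fold or more over control wells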;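 also: signal is the first read of a kinetic run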
# Abs 340nm: compounds absorbing at 340 nm; compound absorbance at 340 nm, fold over control; fold change at 10 µM; 65,000 tested, under 10 active;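 active = at 10 µM dose, initial 340 nm absorbance at least 2 fold that of control wells; inactive = change under 2 fold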;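 also: initial absorbance extrapolated from kinetic A340 decline of NADH oxidation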
# BAP1 inh confirm: BAP1 (human) enzyme inhibition, confirmed; shares compounds with BAP1 block; purified BAP1, Ub-ethyl ester hydrolysis, HPLC; hits give low values; % of control activity, % at 20 µM; 8% of 310 active; AID 753;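 active = percent of control activity at or below 60%; inconclusive = HPLC trace unusable from injection failure or solvent front hiding peaks; inactive = the rest, plus ubiquitin peak ratio over a set limit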
# Active calls of the source: *; i = inactive; ? = inconclusive; / = no result shown; + = active, no number.
SMILES,M1 antagonist,WNV protease inh,BAP1 block,M1 agonist,Autofluor 339,Abs 340nm,BAP1 inh confirm
Oc1ccc(Br)cc1/C=N/n1cnc2ccccc21,-0.0291,-1.58,+,0.00553,1.18,1.08,130.5
CCCCCSc1nc2c(cnn2-c2ccccc2)c(=O)[nH]1,-0.131,-0.43,+,-0.663,1.05,1,90.9
Cc1ccc(NC(=O)c2cnc3scc(C)n3c2=O)c(C)c1,0.639,-1.17,+,0.112,1.79,1.09,i
Cc1ccc(C(=O)Nc2cc(-c3nc4ccccc4s3)ccc2C)cc1,/,/,i,/,/,/,/
CCOC(=O)c1ccc(NC(=O)CSc2nc(C)cc(=O)[nH]2)cc1,0.235,0.29,+,0.204,1.11,0.99,?
CCOC(=O)c1oc2ccccc2c1NC(=O)COc1ccc(F)cc1,-0.278,0.72,+,-0.301,3.89*,1.05,153.7
N#Cc1cc(-c2ccccc2)nn1-c1ccccc1,-0.191,1.42,+,0.231,1.06,1.08,89.2
CCOC(=O)c1c(NC(=O)c2nn(CC)cc2Br)c(C#N)nn1-c1ccccc1,0.154,-0.22,+,0.202,1.19,1.07,98.9
CCCCc1ccc(Nc2nc(CCC)cc(=O)[nH]2)cc1,-0.677,0.7,+,-0.581,1.12,1.06,87.6
Cc1cccc(C)c1NC(=O)Cn1nnc(-c2ccc(N3CCOCC3)cc2)n1,0.24,0.49,+,0.0772,1.41,1.03,114.4
CCOC(=O)c1ccc(OCC(=O)c2ccc(O)cc2O)cc1,-0.109,-1.11,+,-1.14,1.11,1.15,97.0
CN1C(=O)N(c2cccc3ccccc23)C(C)(O)CC1(C)C (stereo not given),/,/,i,/,/,/,/
COc1nc2c(C)cccc2cc1-c1noc(-c2ccco2)n1,/,0.63,+,/,1.74,1.09,157.2
COc1cc(-c2nc(S(=O)(=O)c3ccc(C)cc3)c(N(C)C)o2)cc(OC)c1OC,0.128,-0.89,i,-0.208,1.05,1.03,/
CCc1cc2c(=O)c(-c3cscn3)coc2cc1OC(C)=O,/,/,i,/,/,/,/
O=C(Nc1cccc2ccccc12)c1cnn2c(C(F)(F)F)cc(-c3ccccc3)nc12,/,/,i,/,/,/,/
CC(=O)Nc1ccc2nc(SCc3c(C)cc(C)c(C(C)=O)c3C)sc2c1,/,/,i,/,/,/,/
c1ccc2c(-c3nc(C4CCCCC4)no3)cc(-c3ccncc3)nc2c1,-0.436,1.4,+,-0.237,1.08,0.97,89.9
Cc1cc(NS(=O)(=O)c2ccc(NC(=O)c3cnc4scc(C)n4c3=O)cc2)nc(C)n1,1.01,-0.51,+,0.607,0.87,1.13,92.4
CCOC(=O)N1CCN(c2ncnc3c2cnn3-c2ccc(OC)cc2)CC1,0.405,-1.23,i,-0.305,1.1,1,99.3
COc1ccc2nc(NC(=O)CCc3nc(-c4ccccc4F)no3)sc2c1,-0.101,-0.07,+,0.0421,1.07,1.04,39.6*
CCOC(=O)c1sc(=NC(=O)c2ccc(OC)c(OC)c2)n(C)c1C,-0.387,-0.34,+,0.028,1.55,1.06,?
CCCn1c(SCC(=O)Nc2sc(C)c(C)c2C(=O)OCC)nc2c1c(=O)n(C)c(=O)n2C,0.0428,0.1,+,-0.0829,1.23,1.03,99.5
COc1ccc(CNC(=O)c2cc3c(=O)n4ccccc4nc3n(Cc3ccco3)c2=N)cc1,0.134,-0.38,i,0.772,1.33,0.99,/
O=S(=O)(c1ccccc1)N1N=C(c2ccccc2)CC1c1ccc(Br)cc1 (stereo not given),/,/,i,/,/,/,/
SMILES,M1 antagonist,WNV protease inh,BAP1 block,M1 agonist,Autofluor 339,Abs 340nm,BAP1 inh confirm
Cc1cccc(C)c1NC(=O)CS(=O)CC(=O)NC1CCN(Cc2ccccc2)CC1 (stereo not given),-0.183,-0.65,i,0.127,1.08,0.98,/
COC(=O)c1ccccc1NC(=O)c1cnn2c(C(F)(F)F)cc(-c3ccccc3)nc12,/,/,i,/,/,/,/
Cc1nc(N2CCN(c3ccccc3)CC2)nc2c1C(=O)CC(c1ccccc1)C2 (stereo not given),-0.067,-0.77,+,-0.706,1.22,1,60.4
Cc1ccc(O)c(N=CC2=C(O)c3ccccc3C2=O)c1,-0.338,-1.03,+,-0.926,1.06,1.08,116.9
Cc1ccc(NC(=O)c2ccccc2-c2nc3ccccc3[nH]2)cc1C,/,/,i,/,/,/,/
COc1cccc(NC(=O)c2ccccc2-c2nc(-c3ccc(Cl)cc3)no2)c1,-0.812,-0.85,+,-0.705,1.05,0.98,?
CCOC(=O)c1c(NC(=O)c2ccc(-n3cnnn3)cc2)sc2c1CCCC2,/,0.11,+,/,3*,1.06,120.8
Cc1cc(C(=O)NCc2cc(C(=O)O)oc2C)c(C)o1,1.4,-1.52,+,-1.06,1.05,1.03,111.1
CSC1=C(C#N)C2(CCCC2)C(C#N)=C(N)N1,-0.686,-1.24,+,-1.73,1.08,1.05,77.0
CC(NC(=O)CC1Nc2ccccc2NC1=O)c1ccccc1 (stereo not given),-0.171,-0.04,i,-0.642,1.47,0.99,/
COc1ccc(NC(=O)c2cc3ccccc3oc2=Nc2ccccc2Cl)cc1,/,/,i,/,/,/,/
Cc1ccc(OCCN2CCN(C(=O)CCC(=O)Nc3nnc(C)s3)CC2)cc1,-0.768,-1.53,i,-1.06,1.07,0.98,/
Cc1ccc(C)c(S(=O)(=O)N2CCC(c3nc4c(nnn4Cc4ccc(F)cc4)c(=O)[nH]3)CC2)c1,0.0227,-0.26,+,-0.804,1.09,1.01,134.8
NS(=O)(=O)c1ccc(CNC(=O)NC23CC4CC(CC(C4)C2)C3)cc1,-0.0425,-1.83,+,-0.491,1.14,1.05,128.3
Cc1ccc(NC(=O)CCCCCN2C(=O)c3ccccc3C2=O)c(Br)c1,/,/,i,/,/,/,/
COc1ccc(N=C2CCCN2CC(N)=O)cc1,0.0605,-1.9,+,-0.205,1.04,1,86.6
O=C(Nc1nc2n(n1)C(c1ccc(Cl)cc1)CC(c1ccc(Cl)cc1)N2)c1ccco1 (stereo not given),0.148,0.76,i,-0.318,1.13,1.01,/
O=C(Cn1ncc2c(=O)oc3ccccc3c21)N1CCN(C(=O)c2ccco2)CC1,-0.509,-1.17,i,-0.352,1.2,0.99,/
CC(=O)c1ccc(NC(=O)c2ccc(N)cc2)cc1,/,/,i,/,/,/,/
Clc1ccc(-c2ccc(-c3nn4c(-c5ccco5)nnc4s3)o2)cc1,0.2,0.85,/,0.791,1.78,1.08,/
CC(=O)Oc1cccc(/C=c2\sc3nc(-c4ccco4)nn3c2=O)c1,0.0755,-0.19,i,-0.295,1.06,1.01,/
Cc1cc(-c2nc3ccccc3o2)c2ccccc2n1,-0.286,-0.09,i,0.342,1.86,1.05,/
c1ccc(CN2C3=NCCN3c3ccccc32)cc1,/,/,i,/,/,/,/
COCCNC(=O)c1sc2cc(Cl)ccc2c1Cl,/,/,i,/,/,/,/
